Experimental data from the supplement of paper PMC12636033.
± gives the standard deviation of the averaged measurements. Whole data set: some 33,000 sequences, median “E-score (rank enrichment, -0.5 to 0.5)” near -0.0068, cut for the highest 2% near 0.24. Only a selection was taken, and the highest values are over-represented in it overall.

These sequences were tested on muMax20 (Max(13-93) K31hArg/K57hArg, M65Nle) (assay: PBM 8-mer E-score (E-score (rank enrichment, -0.5 to 0.5)); higher = stronger preferential binding).
Experimental: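 Protein binding microarray (universal PBM chip covering all 10-mers in fixed probe flanks) with chemically synthesized human Max(13-93) bHLH-LZ analogs (not full-length Max) bearing noncanonical residues (hArg, Tha, Aib, Nle at 65) and aromatic Cys staples. Read-out per 8-mer (and its reverse complement): E-score (rank-based enrichment, -0.5 to 0.5) and Z-score of median probe intensity.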
With GAATAATA the “PBM 8-mer E-score” value was 0.165 ± 0.01.
CAAAGGCC was tested, and the “PBM 8-mer E-score” value was 0.0435 ± 0.035.
In the case of CCCAGTAG, the “PBM 8-mer E-score” value is reported as -0.0372 ± 0.037.
CTGAATAC was tested, and the “PBM 8-mer E-score” value was -0.0332 ± 0.1.
For TAATATAA, the “PBM 8-mer E-score” value was 0.232 ± 0.018.
ATACTTTG was tested, and the “PBM 8-mer E-score” value was 0.107 ± 0.036.
CTACTTAA was tested, and the “PBM 8-mer E-score” value was 0.09273 ± 0.00059.
In the case of CCATGCTC, the “PBM 8-mer E-score” value is reported as 0.0121 ± 0.13.
For GAAACGGC, the “PBM 8-mer E-score” value was 0.0377 ± 0.059.
With ATGCGCAT the “PBM 8-mer E-score” value was 0.295 ± 0.03.
In the case of CATATACA, the “PBM 8-mer E-score” value is reported as 0.254 ± 0.031.
For ACATCATC, the “PBM 8-mer E-score” value was 0.166 ± 0.041.
In the case of ACATATCA, the “PBM 8-mer E-score” value is reported as 0.262 ± 0.041.
In the case of ACGTGTCT, the “PBM 8-mer E-score” value is reported as 0.326 ± 0.036.
In the case of AAGATGTG, the “PBM 8-mer E-score” value is reported as 0.128 ± 0.009.
For ACGCCTCG, the “PBM 8-mer E-score” value was -0.092 ± 0.092.
With CCCGAGGA the “PBM 8-mer E-score” value was -0.233 ± 0.074.
In the case of CGCATAAC, the “PBM 8-mer E-score” value is reported as 0.153 ± 0.039.
With AATCACCA the “PBM 8-mer E-score” value was 0.133 ± 0.014.
GAGTCACC was tested, and the “PBM 8-mer E-score” value was -0.0777 ± 0.02.
In the case of AAGACACG, the “PBM 8-mer E-score” value is reported as 0.293 ± 0.005.
For CCTCCCTA, the “PBM 8-mer E-score” value was -0.153 ± 0.075.
In the case of AATTAAGC, the “PBM 8-mer E-score” value is reported as 0.191 ± 0.046.
AGGCTATG was tested, and the “PBM 8-mer E-score” value was -0.0609 ± 0.077.
AATTGGGA was tested, and the “PBM 8-mer E-score” value was 0.239 ± 0.021.
For ACCGCGTC, the “PBM 8-mer E-score” value was -0.131 ± 0.011.
In the case of TACGATAA, the “PBM 8-mer E-score” value is reported as 0.247 ± 0.0037.
For CCTCTCTC, the “PBM 8-mer E-score” value was -0.045 ± 0.086.
With CCCGTGAG the “PBM 8-mer E-score” value was -0.289 ± 0.015.
In the case of AAAACATA, the “PBM 8-mer E-score” value is reported as 0.165 ± 0.084.
GCCCACCA was tested, and the “PBM 8-mer E-score” value was -0.032 ± 0.095.
AAAAACGC was tested, and the “PBM 8-mer E-score” value was 0.0604 ± 0.015.
In the case of TATACATA, the “PBM 8-mer E-score” value is reported as 0.237 ± 0.023.
For AGTATATC, the “PBM 8-mer E-score” value was -0.038 ± 0.059.
For ACTAACAA, the “PBM 8-mer E-score” value was 0.236 ± 0.048.
AGGCGCGC was tested, and the “PBM 8-mer E-score” value was 0.115 ± 0.0093.
In the case of AAATACTA, the “PBM 8-mer E-score” value is reported as 0.193 ± 0.081.
In the case of AACGACCA, the “PBM 8-mer E-score” value is reported as 0.0599 ± 0.047.
With CAGTCACC the “PBM 8-mer E-score” value was -0.064 ± 0.14.
In the case of AGATAGAG, the “PBM 8-mer E-score” value is reported as -0.0243 ± 0.056.
With ATATGTGA the “PBM 8-mer E-score” value was 0.32 ± 0.08.
TATTACAA was tested, and the “PBM 8-mer E-score” value was 0.236 ± 0.041.
For CGCGTGAC, the “PBM 8-mer E-score” value was 0.268 ± 0.12.
For GCCCACAC, the “PBM 8-mer E-score” value was 0.0523 ± 0.0056.
GACGTGGA was tested, and the “PBM 8-mer E-score” value was 0.04 ± 0.064.
With CAAGGTGG the “PBM 8-mer E-score” value was -0.0168 ± 0.088.
CCATGATA was tested, and the “PBM 8-mer E-score” value was 0.0877 ± 0.047.
In the case of AGGACCGC, the “PBM 8-mer E-score” value is reported as 0.0155 ± 0.085.
For AGCCAATC, the “PBM 8-mer E-score” value was -0.047 ± 0.088.
With CGTTCGAA the “PBM 8-mer E-score” value was -0.071 ± 0.086.
For AATATGTC, the “PBM 8-mer E-score” value was 0.0382 ± 0.013.
AGAACTCC was tested, and the “PBM 8-mer E-score” value was -0.0617 ± 0.081.
ACAAATCA was tested, and the “PBM 8-mer E-score” value was 0.237 ± 0.12.
In the case of CGTGAAAA, the “PBM 8-mer E-score” value is reported as 0.213 ± 0.11.
With CGAATTAA the “PBM 8-mer E-score” value was 0.106 ± 0.11.
For AGAAACCC, the “PBM 8-mer E-score” value was 0.0541 ± 0.034.
In the case of ATAGAATA, the “PBM 8-mer E-score” value is reported as 0.245 ± 0.029.
With GTGACACA the “PBM 8-mer E-score” value was 0.0546 ± 0.001.
For AGCACGTC, the “PBM 8-mer E-score” value was -0.139 ± 0.096.
With ACGTGTAA the “PBM 8-mer E-score” value was 0.327 ± 0.048.
ACAGGCAT was tested, and the “PBM 8-mer E-score” value was -0.0411 ± 0.063.
For ATCGTACA, the “PBM 8-mer E-score” value was 0.159 ± 0.048.
GAAAAAAC was tested, and the “PBM 8-mer E-score” value was 0.178 ± 0.042.
For CGCGCCAG, the “PBM 8-mer E-score” value was -0.222 ± 0.12.
For AAATATAC, the “PBM 8-mer E-score” value was 0.209 ± 0.032.
With CACATACG the “PBM 8-mer E-score” value was 0.0977 ± 0.026.
For ATATAAAG, the “PBM 8-mer E-score” value was 0.189 ± 0.0027.
ATTATGTA was tested, and the “PBM 8-mer E-score” value was 0.247 ± 0.0099.
In the case of AATAAATG, the “PBM 8-mer E-score” value is reported as 0.278 ± 0.018.
With CAGTTGTC the “PBM 8-mer E-score” value was -0.0724 ± 0.03.
CTTTTGTA was tested, and the “PBM 8-mer E-score” value was 0.151 ± 0.01.
ACCTGGCG was tested, and the “PBM 8-mer E-score” value was -0.256 ± 0.014.
With CGTATCTA the “PBM 8-mer E-score” value was -0.0745 ± 0.11.
With ACACTTCT the “PBM 8-mer E-score” value was -0.0487 ± 0.018.
AGCATAAA was tested, and the “PBM 8-mer E-score” value was 0.158 ± 0.013.
ATATACAT was tested, and the “PBM 8-mer E-score” value was 0.247 ± 0.032.
In the case of ATCACATC, the “PBM 8-mer E-score” value is reported as 0.00749 ± 0.048.
With CCCGCAGC the “PBM 8-mer E-score” value was -0.278 ± 0.086.
AGTGGCCC was tested, and the “PBM 8-mer E-score” value was -0.0606 ± 0.016.
GAGTTATA was tested, and the “PBM 8-mer E-score” value was 0.173 ± 0.0073.
For ATATCACG, the “PBM 8-mer E-score” value was 0.294 ± 0.068.
AGTTAGTC was tested, and the “PBM 8-mer E-score” value was -0.094 ± 0.036.
In the case of CATGGTCC, the “PBM 8-mer E-score” value is reported as -0.136 ± 0.14.
AACGGCCC was tested, and the “PBM 8-mer E-score” value was -0.263 ± 0.018.
In the case of ACATATGG, the “PBM 8-mer E-score” value is reported as 0.12 ± 0.078.
